Data on 25 compounds can be found in PubChem BioAssay AID463195 (Sanford-Burnham Center for Chemical Genomics, 2010).

The term inhibition denotes the relative decrease from the control value, in per cent.

Screen size: about 330,000 compounds; about 4,600 (1.4%) were called active.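 Rule for the calls: active = inhibition of 40% or more at the single tested concentration; inactive = the rest.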 The list comes from a sample in which actives are over-represented; it also holds similar structures and randomly drawn compounds.

The nature of the assay: wild-type TIM10 yeast growth inhibition – luminescence, uHTS, counter-screen for tim10-1 yeast inhibitor project, primary screen (AID 463195).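 Note: wild-type TIM10 isogenic control strain grown at permissive 25 °C; 0% = DMSO yeast wells and 100% = minimal medium wells without yeast.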 The conditions noted are these: S. cerevisiae TIM10 strain growth, BacTiter-Glo luminescence, 24 h; at 10 µM; active compounds read high.
On to `COCCNC(=S)N(CCc1c(C)[nH]c2ccc(C)cc12)Cc1cccnc1`, for which the inhibition is -1.03% (inactive).

Regarding `Cc1ccc2occ(/C=N/NC(=O)c3ccccc3C)c(=O)c2c1`, the inhibition is 20.6% (inactive).

Regarding `COc1ccc(CCNC(=O)COC(=O)Cc2cccc(F)c2)cc1`, the inhibition is 7.57% (inactive).

For the compound `CSc1nc2nc(-c3cccc(C(F)(F)F)c3)ccn2n1`, the inhibition was -28% (inactive).

For the compound `Cc1cccc(NC(=O)c2ccc([N+](=O)[O-])o2)c1`, the inhibition was 60.3% (active).

Regarding `COc1ccc(Nc2cc(=O)oc3ccccc23)cc1`, the inhibition was -15.1% (inactive).

On to `CS(=O)(=O)N(CC(=O)N1CCOCC1)c1ccc2c3c(cccc13)CC2`, for which the inhibition is 8.14% (inactive).

In the case of `CCOC(=O)c1cn[nH]c1NC(=S)Nc1ccccc1`, the inhibition was -4.24% (inactive).

For `COC(=O)c1cc(=O)n(-c2c(Cl)cc(C(F)(F)F)cc2Cl)[nH]1`, the inhibition was -4.96% (inactive).

As for `Cn1nnc2cc(C(=O)NCCC3=CCCCC3)ccc21`, the inhibition was 9.76% (inactive).

For the compound `Cc1nc2cc(C(F)(F)F)ccc2n1CCNc1nc(-c2cc(Cl)c(N)c(Cl)c2)cs1`, the inhibition is 3.25% (inactive).

Turning to `COc1cccc(-n2cc3c(c2-c2ccccc2)c(=O)n(C)c(=O)n3C)c1`, the inhibition is -0.343% (inactive).

Turning to `CCN(C(=O)COc1ccc(C(=O)c2ccccc2)cc1)c1ccccc1`, the inhibition was 16.5% (inactive).

Take `CCCCNC(=S)N/N=C1\CCCCc2ccccc21`: the inhibition was 48.2% (active).

Consider `COc1cc(CC(=O)N2CCC(n3nccc3NC(=O)C3CC3)CC2)cc(OC)c1OC`, for which the inhibition is -1.91% (inactive).

As for `CC1CCC2CCCCC2N1C(=O)c1cc([N+](=O)[O-])cc([N+](=O)[O-])c1` (stereo not given), the inhibition was 40.2% (active).

Regarding `Cc1cc2oc(=O)cc(CN3CCN(S(=O)(=O)c4cccs4)CC3)c2cc1C(C)C`, the inhibition was -1.14% (inactive).

For the compound `Cc1cc(C)c(S(=O)(=O)c2ccccc2)c(OC(=O)c2c(F)cccc2Cl)n1`, the inhibition is 59.8% (active).

Take `O=C(NCCc1c[nH]c2ccccc12)c1cccc(Br)c1`: the inhibition is 4.34% (inactive).

For the compound `Cn1c(Cc2csc(N)n2)nnc1SC/C=C/c1ccccc1`, the inhibition is 7.09% (inactive).

Turning to `Cc1cccc(C(=O)NCC(=O)OCC(=O)N(C)CC(=O)Nc2ccccc2Cl)c1`, the inhibition is -5.14% (inactive).

Consider `O=C(Nc1ccc2oc(-c3ccc4ccccc4c3)nc2c1)c1cccs1`, for which the inhibition is 0.529% (inactive).

On to `Clc1ccc(C2=CSC3=Nc4cccc5cccc(c45)N23)cc1`, for which the inhibition is 21.2% (inactive).

Consider `CN1CCN(c2ccccc2NC(=O)COc2ccc(C3CCCCC3)cc2)CC1`, for which the inhibition was 40.4% (active).

Consider `Cc1c(CC(=O)N2CCN(C(=O)C3COc4ccccc4O3)CC2)c(=O)oc2c(O)c(O)ccc12` (stereo not given), for which the inhibition is 14.5% (inactive).
